According to PubChem BioAssay AID1159580 (chemical genetic matrix, 2015):
In all, about 5,500 compounds went through this assay and about 2,000 (36%) were called active. Another 18% or so got no clear call; they are omitted. Some of the results follow. A number with no mark means an inactive call. No stated cut-off is given here; in the data, active means normalized growth mostly below about 0.91 (no sharp cut-off); inconclusive means no clear call, values can overlap the other calls; inactive means mostly above about 0.92.

Test: chemical genetic growth profiling, strain panel (AID 1159580);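 further: tested at 20 µM; growth read once vehicle control cultures reached saturation at 30 °C; 1 = growth at the plate median or of vehicle wells; lower values mean less growth of the strain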
Conditions: S. cerevisiae deletion strains, growth OD

Cc1c(C)c(C)c(C(=O)c2ccc(N=Cc3cc(Cl)cc(Cl)c3O)cc2)c(C)c1C
normalized growth (locus YAR019C, strain CDC15, active compounds read low): 0.929 | normalized growth (locus YBL105C, strain PKC1, active compounds read low): 0.934 | normalized growth (locus YBR135W, strain CKS1, active compounds read low): 0.94 | normalized growth (locus YBR136W, strain MEC1, active compounds read low): 0.925 | normalized growth (locus YBR160W, strain CDC28, active compounds read low): 0.944 | normalized growth (locus YDL017W, strain CDC7, active compounds read low): 0.926 | normalized growth (locus YDL028C, strain MPS1, active compounds read low): 0.941 | normalized growth (locus YDL101C, strain DUN1, active compounds read low): 0.949 | normalized growth (locus YDL108W, strain KIN28, active compounds read low): 0.944 | normalized growth (locus YDL132W, strain cdc53, active compounds read low): 0.926 | normalized growth (locus YDL214C, strain PRR2, active compounds read low): 0.681 (active) | normalized growth (locus YDR052C, strain DBF4, active compounds read low): 0.904 (active) | normalized growth (locus YDR054C, strain cdc34, active compounds read low): 0.918 | normalized growth (locus YDR226W, strain ADK1, active compounds read low): 0.923 | normalized growth (locus YDR477W, strain SNF1, active compounds read low): 0.573 (active) | normalized growth (locus YER123W, strain YCK3, active compounds read low): 0.464 (active) | normalized growth (locus YER133W, strain GLC7, active compounds read low): 0.527 (active) | normalized growth (locus YFL009W, strain cdc4, active compounds read low): 0.922 | normalized growth (locus YFL029C, strain CAK1, active compounds read low): 0.932 | normalized growth (locus YFR003C, strain YPI1, active compounds read low): 0.922 | normalized growth (locus YFR019W, strain FAB1, active compounds read low): 0.625 (active) | normalized growth (locus YFR028C, strain CDC14, active compounds read low): 0.941 | normalized growth (locus YGR040W, strain KSS1, active compounds read low): 0.63 (active) | normalized growth (locus YGR052W, strain FMP48, active compounds read low): 0.605 | normalized growth (locus YGR092W, strain DBF2, active compounds read low): 0.239 (active) | normalized growth (locus YHR030C, strain SLT2, active compounds read low): 0.262 (active) | normalized growth (locus YHR079C, strain IRE1, active compounds read low): 0.338 (active) | normalized growth (locus YHR082C, strain KSP1, active compounds read low): 0.631 | normalized growth (locus YHR205W, strain SCH9, active compounds read low): 0.509 (active) | normalized growth (locus YIL147C, strain SLN1, active compounds read low): 0.926 | normalized growth (locus YJL095W, strain BCK1, active compounds read low): 0.233 (active) | normalized growth (locus YJL128C, strain PBS2, active compounds read low): 0.927 | normalized growth (locus YJL157C, strain FAR1, active compounds read low): 0.503 (active) | normalized growth (locus YJR016C, strain ILV3, active compounds read low): 0.944 | normalized growth (locus YJR066W, strain TOR1 (second series), active compounds read low): 0.6 (active) | normalized growth (locus YJR066W, strain TOR1, active compounds read low): 0.458 (active) | normalized growth (locus YKL048C, strain ELM1, active compounds read low): 0.55 (active) | normalized growth (locus YKL067W, strain YNK1, active compounds read low): 0.663 (active) | normalized growth (locus YKL101W, strain HSL1, active compounds read low): 0.735 | normalized growth (locus YKL193C, strain SDS22, active compounds read low): 0.93 | normalized growth (locus YKL203C, strain TOR2, active compounds read low): 0.662 (active) | normalized growth (locus YLR113W, strain HOG1, active compounds read low): 0.585 (active) | normalized growth (locus YLR133W, strain CKI1, active compounds read low): 0.523 (active) | normalized growth (locus YLR403W, strain SFP1, active compounds read low): 0.459 (active) | normalized growth (locus YML070W, strain DAK1, active compounds read low): 0.502 (active) | normalized growth (locus YMR001C, strain CDC5, active compounds read low): 0.938 | normalized growth (locus YMR205C, strain PFK2 (second series), active compounds read low): 0.645 (active) | normalized growth (locus YMR277W, strain FCP1, active compounds read low): 0.929 | normalized growth (locus YNL006W, strain LST8, active compounds read low): 0.938 | normalized growth (locus YNL020C, strain ARK1, active compounds read low): 0.469 (active) | normalized growth (locus YNL161W, strain CBK1, active compounds read low): 0.925 | normalized growth (locus YNL183C, strain NPR1, active compounds read low): 0.655 | normalized growth (locus YNL207W, strain RIO2, active compounds read low): 0.937 | normalized growth (locus YNL222W, strain SSU72, active compounds read low): 0.94 | normalized growth (locus YNL307C, strain MCK1 (second series), active compounds read low): 0.503 (active) | normalized growth (locus YOL078W, strain AVO1, active compounds read low): 0.94 | normalized growth (locus YOL136C, strain PFK27, active compounds read low): 0.382 (active) | normalized growth (locus YOR061W, strain CKA2, active compounds read low): 0.493 (active) | normalized growth (locus YOR119C, strain RIO1, active compounds read low): 0.663 (active) | normalized growth (locus YOR231W, strain MKK1, active compounds read low): 0.446 (active) | normalized growth (locus YOR329C, strain SCD5, active compounds read low): 0.921 | normalized growth (locus YPL031C, strain PHO85, active compounds read low): 0.583 (active) | normalized growth (locus YPL153C, strain RAD53, active compounds read low): 0.504 (active) | normalized growth (locus YPL204W, strain HRR25, active compounds read low): 0.483 (active) | normalized growth (locus YPL209C, strain IPL1, active compounds read low): 0.925 | normalized growth (locus YPL256C, strain CLN2, active compounds read low): 0.403 (active) | normalized growth (locus YPR025C, strain CCL1, active compounds read low): 0.937 | normalized growth (locus YPR106W, strain ISR1, active compounds read low): 0.938 | normalized growth (locus YPR111W, strain DBF20, active compounds read low): 0.941 | normalized growth (strain NNK1, active compounds read low): 0.939 | normalized growth (strain TSCII, active compounds read low): 0.925
